Compound activity: PubChem BioAssay, National Center for Advancing Translational Sciences (NCATS)
Rows were chosen to be rich in hits. Some 18% of all compounds tested hit in one or more screens of this group.
TDP1 cell noCPT: qHTS for Inhibitors of human tyrosyl-DNA phosphodiesterase 1 (TDP1): qHTS in cells in absence of CPT | Potency, µM (top dose mostly 46.2 µM), hits mostly inhibitors | DT40 Tdp1-/- hTDP1 cells, no CPT, ATP luminescence, 48 h | 15% of 420,000 active; further: nearly all actives have a fitted effect of over 55% in size
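No-CPT arm: Tdp1-/-;hTDP1 DT40 cells (400/well) plus compounds, incubated ≥48 hr at 37 °C. Readout CellTiter-Glo luminescence.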
IL-1B inflam inh: inhibitors of inflammasome signaling (IL-1 beta secretion); THP-1 LPS/ATP IL-1B secretion, AlphaLISA, 16 h; active compounds read low; activity change, % at 57.5 µM; 4.7% of 360,000 active; in the data active means activity change below about -50%; inconclusive means mostly about -30% to -49%
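THP-1 cells pretreated 1 hr with compounds (up to 57.5 uM final), then stimulated with LPS (250 ng/mL final) plus ATP (1.25 mM final); secreted IL-1B measured by AlphaLISA after 16 hr, decreased signal indicating inhibition.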
LDHA inh: blocks human lactate dehydrogenase A. purified LDHA, NADH/diaphorase-resazurin fluorescence; active compounds read low. activity change, % (values are at about 110 or 230 µM). 0.15% of 480,000 active; in the data active means activity change below about -30%; inconclusive means mostly about -25% to -30%
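Resorufin fluorescence (ex540/em590), read at 0 and 20 min after diaphorase/resazurin addition, reports the NADH left after a 5 min room-temperature reaction of 2 nM human LDH5 with 0.06 mM NADH and 0.2 mM pyruvate.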
Gal4-VP16 FLuc: counter-screen for ROR gamma inhibitors: Gal4-VP16 reporter; 3.5% of 310,000 active; Potency, µM (series often up to 53.6 µM), most hits filed as inhibitors; Drosophila S2 Gal4-VP16 UAS-luciferase, luminescence, 20 h;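 further: Gal4-VP16 expression switched on by copper sulfate through the metallothionein promoter; nearly all actives have a fitted effect of over 50% in size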
RORg inh: inhibitors of mouse ROR gamma transcriptional activity; P51450; Potency, µM (top dose mostly 53.6 µM), most hits filed as inhibitors; AID 2551; Drosophila S2 Gal4-RORgamma UAS-luciferase reporter, 20 h; 5.4% of 310,000 active; further: nearly all actives have a fitted effect of over 60% in size
Target sequence (P51450 whole entry, looked up, the tested form may be a part): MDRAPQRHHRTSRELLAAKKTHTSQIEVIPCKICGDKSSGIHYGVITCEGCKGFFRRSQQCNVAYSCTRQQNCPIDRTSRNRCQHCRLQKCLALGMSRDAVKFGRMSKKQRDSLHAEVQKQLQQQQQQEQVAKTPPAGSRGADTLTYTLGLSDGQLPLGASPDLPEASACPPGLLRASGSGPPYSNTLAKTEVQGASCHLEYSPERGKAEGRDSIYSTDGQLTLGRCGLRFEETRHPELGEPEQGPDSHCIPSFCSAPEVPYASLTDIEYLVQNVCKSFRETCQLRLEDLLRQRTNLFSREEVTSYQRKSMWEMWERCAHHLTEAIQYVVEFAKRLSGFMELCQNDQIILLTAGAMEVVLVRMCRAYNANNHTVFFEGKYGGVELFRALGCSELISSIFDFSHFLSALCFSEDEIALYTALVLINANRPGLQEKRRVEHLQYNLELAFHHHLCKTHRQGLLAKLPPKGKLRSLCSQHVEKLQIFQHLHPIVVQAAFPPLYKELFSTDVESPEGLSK
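Drosophila Schneider cells stably carrying a metallothionein-driven Gal4 DBD–ROR gamma fusion and a UAS-Photinus luciferase reporter were exposed to compound for 1 hr, then induced with copper sulfate (700 uM final) for 20 hr at ambient temperature before luminescence reading.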
DT40 TDP1 CPT: DT40-hTDP1 cell growth loss with CPT; chicken DT40 Tdp1-/-;hTDP1 cells + 20 nM CPT, ATP luminescence, 48 h; Potency, µM (titrated, usually from 46.2 µM), most hits filed as inhibitors; 12% of 420,000 active; AID 686979; further: nearly all actives have a fitted effect of over 55% in size
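Cell growth measured by CellTiter-Glo luminescence after a minimum 48 h, 37 C compound exposure with 20 nM CPT in Tdp1-knockout DT40 cells stably expressing hTDP1, seeded 400/well; qHTS titration format.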
A number is an active result; . = inactive; ? = inconclusive; / = no result given; [ ] = remark or other dose. Unless noted, the call rests on the fitted dose curve; in most records, active means well fitted curve in the direction sought with a large enough effect; inconclusive means small, poorly fitted or top-dose-only effect, or another doubt; inactive means no such curve, though single readings can be large; an effect the other way counts as inactive or inconclusive.

SMILES	TDP1 cell noCPT	IL-1B inflam inh	LDHA inh	Gal4-VP16 FLuc	RORg inh	DT40 TDP1 CPT
CC(O)c1ccc(-c2ccc(CNC3CCCCC3)o2)cc1 (configuration not stated)	/	/	.	/	/	/
CC(/C=N/NC(=O)c1c(Br)cnn1C)=C\c1ccccc1	?	-52	.	.	.	.
CN(CC(=O)Nc1ccccc1Cl)C(=O)c1cccc(-n2cccc2)c1	?	.	.	/	/	.
N#CC1=C2SCN(C3CCCCC3)CN2C(=O)CC1c1ccc(Cl)cc1 (configuration not stated)	?	/	.	/	/	4.6µM
CCCCNC(=S)N/N=C/c1ccc(C)s1	?	.	.	2.5µM	1µM	?
COc1ccc(Cc2c(-c3cccc(Cl)c3)nc3ccc(Cl)cn23)c(C)c1	?	.	.	/	/	26µM
CCOC(=O)c1ccc(NC(=S)NC2CCCC2)cc1	.	.	.	?	?	.
O=C(COC(=O)c1cc([N+](=O)[O-])ccc1Cl)Nc1ccc2c(c1)OC(F)(F)O2	/	/	.	/	/	/
COc1ccc(C(=O)NCC(c2ccco2)N2CCc3ccccc32)c(OC)c1 (configuration not stated)	7.31µM	.	.	/	/	?
COc1cccc(NC(=S)NN=C2CCCCCC2)c1	5.17µM	.	.	?	12.6µM	3.66µM
O=C(CSc1ncccn1)N1CCCCCC1	.	.	.	/	/	.
O=C(O)C(c1c(-c2ccccc2)[nH]c2ccccc12)N1CCN(Cc2ccccc2)CC1 (configuration not stated)	/	/	.	/	/	/
COc1ccc(-c2cc(C(F)(F)F)n3nc(C(=O)OC(C)C)cc3n2)cc1	16.4µM	/	.	/	/	23.1µM
CCOC(=O)c1c(-c2ccccc2)nc2ccc(C)cn12	16µM	.	.	.	?	?
Fc1ccc(-n2ncc3c(N4CCN(Cc5ccccc5)CC4)ncnc32)cc1	.	/	.	/	/	.
O=C(Nc1cccc(-c2cccc(Cl)c2)c1)C1CCN(CC2CCOC2)CC1 (configuration not stated)	?	.	.	.	?	?
CN(CCOc1ccc(Cl)cc1)C(=O)c1cc(S(=O)(=O)N2CCOCC2)ccc1N1CCCC1	21µM	.	.	/	/	16µM
Cc1[nH]c2ccccc2c1/C=N/Nc1nc(Nc2ccccc2)nc(N2CCOCC2)n1	6.51µM	-79.9	.	.	?	8.2µM
CCNC(=O)C(C)Nc1nc(-c2ccccc2)nc2ccccc12 (configuration not stated)	/	/	.	/	/	/
CCc1c(C)nc2nncn2c1NCc1ccc(OC)cc1	18.4µM	/	.	/	/	16.4µM
COc1ccc(C(=O)NNC(=O)C(=O)Nc2ccc(C)c(Cl)c2)cc1	?	.	.	.	.	23µM
O=C(N/N=C/c1c[nH]c2ccccc12)c1cc(-c2cccc3ccccc23)n[nH]1	?	-52.1	.	?	.	?
COc1ccc(NC(=O)N(CCCN(C)C)Cc2cc3cc(OC)ccc3[nH]c2=O)cc1	.	.	.	.	.	?
CCOc1ccc(NC(=O)CC2C(=O)N(c3cccc(C)c3)C(=O)N2Cc2cccs2)cc1 (configuration not stated)	21µM	/	.	/	/	?
CC(C)(C)n1nnnc1C(c1cccs1)N1CCN(C/C=C/c2ccccc2)CC1 (configuration not stated)	?	.	.	/	/	?
SMILES	TDP1 cell noCPT	IL-1B inflam inh	LDHA inh	Gal4-VP16 FLuc	RORg inh	DT40 TDP1 CPT
Cn1nc(C(C)(C)C)cc1NC(=O)c1ccccc1	/	/	.	/	/	/
O=C1C=CC(=O)c2c(O)c(CO)c(CO)c(O)c21	2.9µM	.	.	/	/	2.1µM
COc1ccc(CNCCNC(=O)c2nonc2N)cc1OC	.	.	.	.	.	.
Cc1scc(C(=O)NNC(=S)NC(C)c2ccccc2)c1C (configuration not stated)	21µM	.	.	.	.	16µM
CCOC(=O)C1=C(CN2CCN(c3cccc(Cl)c3)CC2)NC(=O)NC1c1ccc(Cl)cc1 (configuration not stated)	21µM	/	.	/	/	?
Cc1ccc(-n2nnnc2C2(Nc3ccccc3)CCCCC2)cc1	/	/	.	/	/	/
Cc1ccc(C)c(NC(=O)Cn2cc(S(=O)(=O)Cc3cccc(Cl)c3)c3ccccc32)c1	?	/	.	/	/	16µM
CCN(CC)CCNC(=O)c1cc2c(-c3cccc(OC)c3)nn(C)c2s1	?	-79.5	.	.	.	?
CC(Sc1nc2ccccc2s1)C(=O)NC1CCCc2ccccc21 (configuration not stated)	23µM	?	.	.	.	?
Cc1c(-c2ccccc2)oc2c(C(=O)OCC(=O)NC(=O)NC(C)C)cccc2c1=O	/	/	.	/	/	/
Cc1ccc(C(=O)N2CCCC(C(=O)c3ccc(Cl)cc3C)C2)cn1 (configuration not stated)	21µM	.	.	.	.	.
CCOc1ccc(CCN2C(=S)N([C@@H](CC(C)C)CN3CCCC3CN3C(=S)NC[C@@H]3Cc3ccc(O)cc3)C[C@@H]2CC(C)C)cc1 (some centres not stated)	16.4µM	?	.	/	/	?
COC(=O)CCc1sc(NC2CCCCC2)nc1-c1ccc(OC)cc1	18µM	.	.	?	.	21µM
Cc1ccc(S(=O)(=O)Nc2ccccc2N2CCCCC2)cc1	16.4µM	.	.	/	/	?
O=C(CSc1nccn2nc(-c3cccc4ccccc34)cc12)NCc1ccc(F)cc1	/	/	.	/	/	/
CCc1nc2ccc(C(=O)NCc3ccccc3OC)cn2c1N(C)C(=O)Cc1ccccc1	?	.	.	/	/	?
COc1ccc(CN(C)CC(O)COc2ccccc2C)c(OC)c1OC (configuration not stated)	/	/	.	/	/	/
COc1ccccc1-c1c(C)nn2c(C(F)(F)F)cc(-c3ccccc3)nc12	?	/	.	/	/	?
CCOc1ccc(C(=O)c2cn(CC(=O)Nc3cc(OC)cc(OC)c3)c3ccc(F)cc3c2=O)cc1	21µM	/	.	/	/	?
COc1ccc(CN2C(=O)C(CC(=O)NCCCCc3ccccc3)CC(C(=O)N(C(C)C)C(C)C)=C2C)cc1 (configuration not stated)	12µM	.	.	/	/	13µM
Cc1ccc(-c2nc(C=Nc3ccc(O)cc3)c(O)o2)cc1	10µM	-86	.	.	.	7.3µM
COC(C[C@@H]1O[C@@H]1C(=O)COCc1ccccc1)OC	?	.	.	.	.	18.4µM
Cc1c(C(=O)O)sc2ccccc12	/	/	.	/	/	/
Cc1c(Cl)cccc1NC(=O)COC(=O)c1cc(=O)c2ccccc2o1	/	/	.	/	/	/
CCOC(=O)c1cc(-c2ccco2)nc2c1c(C)nn2-c1ccccc1Cl	/	/	.	/	/	/
O=C(N/N=C/c1ccccn1)c1cc(C2CC2)nc2ccccc12	?	-102.1	.	12.6µM	10µM	23.1µM
COCCOC(=O)c1[nH]c2c(c1C)C(=O)CC(c1ccc(N(C)C)cc1)C2 (configuration not stated)	?	.	.	?	.	.
COc1ccc(N(C(=O)c2ccc(C)cc2)S(=O)(=O)c2ccc(Cl)cc2)cc1	?	/	.	/	/	?
Oc1ccccc1-c1cc(-c2ccc3c(c2)OCCO3)n[nH]1	?	-61	.	?	3.2µM	?
